# PubChem BioAssay
# Results filed as inconclusive are left out. Activity calls are given as the source filed them.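 Rule for the calls, unless noted: active = viability increase at or above a cutoff of the median across tested compounds plus 3 SD (cut at about 8.5% in these data, passing the limit was not always enough); inconclusive = some gains above the cutoff, reason not given; inactive = the rest.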
# How the values were obtained:
# [1] = Her2 expression decrease, cell viability multiplex – SKBR3 breast tumor cells, AlphaScreen, ATP viability, primary screen (AID 461;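 active = Her2 level under about 52% in both replicate screens, with viability over 70% of control, limit read from the data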;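 for Her2 level: lower value means less Her2 protein in the cells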;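 for viability: percent of carrier control wells set as 100% viability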); conditions: SKBR3 Her2 protein level, 18-24 h, measured here: SKBR3 viability, ATP luminescence, at 10 µM
# [2] = target: Receptor tyrosine-protein kinase erbB-2 (Homo sapiens) (UniProt P04626); experiment: as above; conditions: 18-24 h, at 10 µM, stronger effect = lower value
# [3] = reduced viability of SK-BR-3 breast cancer cells – cell-based, 24 h, human, pilot screen (AID 572;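 active = viability at or below 10% of carrier control in both of two separate runs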;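 note: compound exposure lasted between 18 and 24 h rather than exactly 24 h; 100% = carrier-treated control wells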); conditions: SK-BR-3 viability, CellTiter-Glo luminescence, at 10 µM, stronger effect = lower value
# [4] = HUVEC growth inhibition – cell-based, human, primary screen (AID 575;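 active = viability at or below 30% in both replicate assays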;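 note: 100% = median of untreated cell wells with 0.1% DMSO on each plate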); conditions: HUVEC proliferation, CellTiter-Glo luminescence, 72 h; at 10 µM; stronger effect = lower value
# [5] = H69AR cell proliferation blockers – human, duplicate replicates, primary screen (AID 580;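 active = viability at or under a set limit in both replicates, limit being median viability minus 3 SD, cut at about 48% in these data, passing the limit was not always enough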;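 note: 100% = mean luminescence of untreated wells and 0% = no signal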); conditions: H69AR lung tumor cells viability, ATP luminescence, 72 h; at 10 µM; stronger effect = lower value
# [6] = MRP1 drug-resistance reversers in H69AR cells – cell-based, doxorubicin co-treatment, pilot screen (AID 601;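 active = viability loss from added drug above about 55%, and viability with drug at most 40%, in both replicates, limit read from the data, passing the limit was not always enough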); conditions: CellTiter-Glo, 72 h, at 10 µM; for differential viability (reversal): stronger effect = higher value
# [7] = yeast transport mutant growth inhibition pilot in 384-well plates, post-Golgi transport modulator project (AID 636; in the data active = inhibition above about 31%); conditions: absorbance 615 nm, about 18 h, stronger effect = higher value
# [8] = growth suppression of yeast trafficking mutant, preliminary HTS, modulators of trafficking downstream of Golgi apparatus project, 1536-format plate, OD 615 nm (AID 637; in the data active = inhibition above about 30%); conditions: yeast transport mutant growth, absorbance 615 nm, 18 h; stronger effect = higher value
# [9] = S. cerevisiae growth inhibition in permissive medium (OD615), pilot counter-assay for S. cerevisiae lifespan shortening project, permissive growth control (AID 705;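 active = growth inhibition above 25% in both replicates, a cutoff set 3 SD above the mean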); conditions: OD615, 24 h, at 10 µM, stronger effect = higher value
# [10] = S. cerevisiae growth inhibition in restrictive medium, OD615, pilot screen, restrictive growth control, yeast lifespan reduction project (AID 706;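 active = growth inhibition above a set limit, 3 SD over mean compound inhibition, in both replicates, cut at about 43% in these data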;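 note: modified DeaD lifespan yeast strain shifted to restrictive glucose medium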); conditions: OD615, 48 h, at 10 µM, stronger effect = higher value
# [11] = doxorubicin toxicity protection in MRP-1 cells – H69AR cells, CellTiter-Glo, duplicate, MRP-1 activator project, pilot screen (AID 807); conditions: H69AR viability with doxorubicin, CellTiter-Glo luminescence; at 10 µM; stronger effect = higher value;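 note: compound pretreatment 18-22 h then 72 h combined with doxorubicin; 0% = doxorubicin alone and 100% = vehicle without doxorubicin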
# [12] = viability of HCT116 without oncogenic beta-catenin – human colon tumor cells, pilot screen (AID 823;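 active = cell viability at or below a set limit in both duplicate runs, the limit being the all-compound median minus 4 SD, cut at about 23% in these data, passing the limit was not always enough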;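 note: 0% = wells killed by 20 µM Hyamine and 100% = untreated DMSO cell wells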); conditions: HCT116 beta-catenin knockout viability, CellTiter-Glo, 60 h; at 10 µM; stronger effect = lower value
# [13] = viability of PTEN-null HCT116 cells – cell-based, HCT116 clonal line, CellTiter-Glo, pilot screen (AID 824;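 active = viability at or below 27.92% in each of two runs, the all-compound median minus 4 SD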;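 note: 0% = 20 µM Hyamine control and 100% = vehicle cell control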); conditions: HCT116 PTEN-deleted viability, 60 h, at 10 µM, stronger effect = lower value
# [14] = RAM pathway blockade in budding yeast – dse1pr::URA3 reporter, 5-FOA selection, pilot screen (AID 869;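 active = inhibition over a set limit, the all-compound mean plus 3 SD, in both replicate runs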;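 note: 0% = DMSO wells with no growth and 100% = 10 µM 1-NA-PP1 with full growth; RAM network block rescues cells from 5-FOA so hits raise OD615 growth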); conditions: S. cerevisiae dse1pr::URA3 5-FOA growth, OD615, 2 d; at 10 µM; stronger effect = higher value; strain carries analog-sensitive mutant Cbk1 kinase
# [15] = RAM signaling pathway blockade in yeast – S. cerevisiae, Pdr1DBD-CYC8 efflux-inhibited sensitized strain, primary screen (AID 1298;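 active = RAM network inhibition above 8.4% in each of two replicates, 3 SD over the compound average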;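 note: 0% = DMSO untreated cells without growth and 100% = 10 µM 1-NA-PP1 full growth; higher means more yeast growth rescued from 5-FOA killing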); conditions: S. cerevisiae cbk1-as DSE1-URA3 strain, 5-FOA growth OD615, 2 d; at 50 µM; stronger effect = higher value
# [16] = H69AR cells + 2 uM doxorubicin, measured here: viability with 2 uM doxorubicin, stronger effect = lower value
# [17] = H69AR cells, compound alone cytotoxicity
# Receptor tyrosine-protein kinase erbB-2 (Homo sapiens), sequence (P04626 whole entry, looked up): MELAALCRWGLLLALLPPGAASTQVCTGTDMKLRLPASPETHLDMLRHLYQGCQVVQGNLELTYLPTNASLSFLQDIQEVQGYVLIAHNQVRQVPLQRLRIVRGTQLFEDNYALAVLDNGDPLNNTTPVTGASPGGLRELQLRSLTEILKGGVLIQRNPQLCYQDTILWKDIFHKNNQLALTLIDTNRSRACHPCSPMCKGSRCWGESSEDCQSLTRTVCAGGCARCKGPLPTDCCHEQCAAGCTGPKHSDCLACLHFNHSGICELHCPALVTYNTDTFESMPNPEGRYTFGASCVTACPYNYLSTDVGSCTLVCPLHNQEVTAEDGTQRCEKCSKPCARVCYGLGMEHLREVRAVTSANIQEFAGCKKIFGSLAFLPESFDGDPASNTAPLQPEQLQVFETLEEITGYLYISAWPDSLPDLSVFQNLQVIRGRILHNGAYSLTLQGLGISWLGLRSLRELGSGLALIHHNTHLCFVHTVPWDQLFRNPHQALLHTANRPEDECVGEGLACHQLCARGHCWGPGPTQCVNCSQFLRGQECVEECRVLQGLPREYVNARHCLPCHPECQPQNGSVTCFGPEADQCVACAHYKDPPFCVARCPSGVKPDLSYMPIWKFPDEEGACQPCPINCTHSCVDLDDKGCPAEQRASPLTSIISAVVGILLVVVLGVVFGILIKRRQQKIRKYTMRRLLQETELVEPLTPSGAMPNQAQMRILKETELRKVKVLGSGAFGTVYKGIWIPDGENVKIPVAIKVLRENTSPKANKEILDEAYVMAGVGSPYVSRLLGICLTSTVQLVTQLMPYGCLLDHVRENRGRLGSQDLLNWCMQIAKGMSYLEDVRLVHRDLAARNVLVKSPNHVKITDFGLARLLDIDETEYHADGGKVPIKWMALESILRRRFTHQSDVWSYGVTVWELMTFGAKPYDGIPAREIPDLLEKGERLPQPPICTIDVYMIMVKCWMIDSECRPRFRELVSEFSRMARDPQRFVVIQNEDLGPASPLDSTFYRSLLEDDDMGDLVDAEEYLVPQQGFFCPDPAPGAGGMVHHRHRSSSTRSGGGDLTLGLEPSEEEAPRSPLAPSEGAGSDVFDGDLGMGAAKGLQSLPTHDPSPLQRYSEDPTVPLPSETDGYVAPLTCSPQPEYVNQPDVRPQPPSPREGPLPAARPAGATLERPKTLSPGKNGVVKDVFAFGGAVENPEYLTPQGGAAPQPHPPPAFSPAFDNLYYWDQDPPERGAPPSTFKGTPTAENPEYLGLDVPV
Compound,viability [1] [%],Her2 level [2],viability [3],viability [4],viability [5],differential viability (reversal) ([6]; H69AR cells + 2 uM doxorubicin),"viability [6, 16] [%]","viability [6, 17] [%]",inhibition [7],inhibition [8],growth inhibition [9],growth inhibition [10],viability increase [11],viability [12],viability [13],inhibition [14],RAM network inhibition [15]
Cc1ccc(S(=O)(=O)Cc2ccc(C(=O)N3CCN(Cc4ccccc4)CC3)o2)cc1,86.5,80.5% (inactive),86.5% (inactive),106% (inactive),85.8% (inactive),-8.85% (inactive),94.6,85.8,-0.9% (inactive),3.5% (inactive),0.06% (inactive),-3.51% (inactive),-1.59% (inactive),97.3% (inactive),94.9% (inactive),1.59% (inactive),6.48% (inactive)
CCCCN(C)Cc1c(O)ccc2c(-c3ccccc3)cc(=O)oc12,89,102% (inactive),89% (inactive),111% (inactive),96.7% (inactive),8.13% (inactive),88.6,96.7,-2.7% (inactive),2.95% (inactive),-4.28% (inactive),2.96% (inactive),-2.64% (inactive),91% (inactive),93.6% (inactive),0.605% (inactive),1.89% (inactive)
Cc1c(C(=O)OCc2ccccc2)[nH]c2c1C(=O)CC(c1ccco1)C2 (stereo not drawn),86.5,40.5% (active),86.5% (inactive),7.06% (active),6.48% (active),-2.23% (inactive),8.71,6.48,4.87% (inactive),-0.5% (inactive),-15.1% (inactive),-7.56% (inactive),-4.85% (inactive),16.3% (active),18.2% (active),1.69% (inactive),1% (inactive)
COc1ccc(-c2nc(CSCC(=O)NCc3ccc4c(c3)OCO4)c(C)o2)cc1OC,98,108% (inactive),98% (inactive),92.9% (inactive),84.9% (inactive),-7.12% (inactive),92,84.9,-4% (inactive),1.5% (inactive),-13.4% (inactive),-12.2% (inactive),-3.57% (inactive),84.7% (inactive),74.1% (inactive),0.57% (inactive),6.3% (inactive)
Fc1cccc(Nc2ncnc3c2cnn3-c2ccccc2)c1,83.5,70.5% (inactive),83.5% (inactive),54.9% (inactive),37.9% (active),-31.6% (inactive),69.5,37.9,2.4% (inactive),-1.67% (inactive),-5.18% (inactive),-6.66% (inactive),-5.13% (inactive),71.5% (inactive),70.2% (inactive),0.315% (inactive),0.26% (inactive)
Cc1ccc(-c2noc(COc3ccccc3C)n2)cc1,72.5,92% (inactive),72.5% (inactive),102% (inactive),96.9% (inactive),10.6% (inactive),86.3,96.9,-1.2% (inactive),1.61% (inactive),-13.7% (inactive),-16.5% (inactive),3.84% (inactive),93% (inactive),103% (inactive),0.065% (inactive),0% (inactive)
Cc1ccccc1Cn1ccc(NC(=O)c2onc(C)c2Cl)n1,107,106% (inactive),107% (inactive),93.6% (inactive),100% (inactive),16.8% (inactive),83.6,100,-4% (inactive),-4.17% (inactive),-7.95% (inactive),2.75% (inactive),4.68% (inactive),103% (inactive),91.2% (inactive),1.72% (inactive),4.82% (inactive)
O=C(c1ccc(Br)o1)N(Cc1ccccc1)c1ccccn1,93.5,102% (inactive),93.5% (inactive),99.6% (inactive),92.9% (inactive),2.17% (inactive),90.7,92.9,1.49% (inactive),-0.98% (inactive),-3.17% (inactive),-6.46% (inactive),-6.28% (inactive),94.9% (inactive),84% (inactive),1.94% (inactive),12% (inactive)
CCN1C(=C2C(=O)c3ccccc3C2=O)C=Cc2ccccc21,96.5,97% (inactive),96.5% (inactive),92.6% (inactive),93.4% (inactive),-0.49% (inactive),93.9,93.4,0.64% (inactive),-8% (inactive),-23.3% (inactive),-27.6% (inactive),-1.18% (inactive),105% (inactive),95.1% (inactive),1.86% (inactive),-0.72% (inactive)
